Screening results deposited in PubChem by Columbia University Molecular Screening Center.
Rows were chosen to be rich in hits. Some 1.2% of all compounds tested hit in one or more screens of this group.
TNFa cytotox: toxic to HUVEC cells under TNF alpha stimulation | HUVEC TNFalpha-stimulated, Hoechst cell count, imaging | cell count reduction, % at 2 µM | 0.17% of 93,000 active | AID 848;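 active means cell count reduction exceeding the screen mean by over 5 SD, scaled to untreated wells per plate, cut at about 78% in these data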;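 further: cells counted after 24 h of TNF alpha exposure following the 1 h pretreatment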
VCAM1 TNFa inh: reduces TNF alpha induced VCAM1 expression in HUVEC; HUVEC TNFa-induced VCAM-1 immunofluorescence, high-content imaging; inhibition, % at 2 µM; 0.48% of 95,000 active; AID 802;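 active means inhibition above the batch mean plus 3 SD, with images confirmed as a hit by eye, cut at about 37% in these data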;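 further: 0% = TNF-stimulated DMSO wells and 100% = unstimulated control wells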
cytoskel mod: cytoskeleton assembly modification; 0.18% of 91,000 active; inhibition, % at 2 µM; AID 836; HUVEC TNFa F-actin phalloidin imaging, high content;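 active means inhibition above the batch mean plus 3 SD and confirmed as a hit by visual image inspection, cut at about 30% in these data, passing the limit was not always enough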
E-sel TNF inh: blocks E-selectin expression induced by TNF alpha. HUVEC TNFa-induced E-selectin immunofluorescence, high content. inhibition, % at 2 µM. 0.71% of 120,000 active. AID 1246;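 active means inhibition above the batch mean plus 3 SD, and confirmed as a hit on visual image review, cut at about 43% in these data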;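 further: 0% = TNF-stimulated DMSO wells and 100% = unstimulated control wells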
* = called active by the depositor; / = no result given.

SMILES	TNFa cytotox	VCAM1 TNFa inh	cytoskel mod	E-sel TNF inh
Cc1ccc(SCC(=O)NC(=O)Nc2ccc3c(c2)OCCO3)cc1C	/	/	/	-22.4
Cc1ccc(NS(=O)(=O)c2ccc(NC(=O)c3ccc(Br)o3)cc2)c(C)c1	-15.9	-20.9	5.5	14.4
COc1ccc(S(=O)(=O)Nc2cccc(S(=O)(=O)N3CCCCCC3)c2)cc1	/	/	/	71.3*
CCCOc1ccc(/C(O)=C2/C(=O)C(=O)N(CCOC)C2c2cccnc2)cc1 (configuration not stated)	80.4*	86.8*	-25.9	-10.9
CCn1c(SCC(=O)Nc2ccccc2)nnc1C1CCCCC1	-22.4	-6.0	22.8	60.2*
CCOC(=O)C1CCN(Cc2cn[nH]c2-c2ccccc2)CC1	-31.4	-6.4	-7.7	1.9
COc1cc(CNCc2ccco2)ccc1OCc1ccccc1	-5.9	-4.6	46.1*	57.1*
O=S1(=O)C=C(Sc2nnc(-c3ccccc3)o2)c2ccccc21	/	/	/	99.6*
Cc1cccc(CS(=O)(=O)c2nnc([C@H](Cc3ccccc3)NC(=O)OC(C)(C)C)o2)c1	23.3	58.0*	-1.5	11.6
CCCCCc1ccc(-c2ccc(=O)[nH]n2)cc1	18.5	78.8*	-46.6	28.7
O=C(Cn1cccc1C(=O)c1ccccc1)NCCCN1CCOCC1	0.0	0.3	9.8	/
Cc1nn(Cc2ccccc2)c(Cl)c1/C=C/C(=O)OC(C(=O)NC(N)=O)C(C)C (configuration not stated)	/	/	/	-38.1
COc1cccc(NS(=O)(=O)c2cc(C)ccc2OC)c1	-27.9	9.7	-5.3	-10.3
O=C(CCN1C(=O)C2C3C=CC(C3)C2C1=O)Nc1c(F)cccc1F (configuration not stated)	93.8*	60.1	-46.3	2.2
CCN1CCN(Cc2c(C)[nH]c3ccc(C(=O)OC)cc3c2=O)CC1	-26.4	96.0*	8.1	-15.2
O=C1CCCc2c1[nH]c1ccc(Cl)cc21	39.4	75.9*	-35.6	-0.1
Cc1ccc(Nc2nc(-c3c(C)nc4ncccn34)cs2)cc1	39.9	11.6	-32.5	37.9
Cc1ccc(S(=O)(=O)N(C)CCCC(=O)Nc2cc(C)ccc2C)cc1	/	/	/	97.4*
C=CCc1cccc(/C=N/NC(=O)CNc2ccccc2)c1O	-2.0	10.2	-4.9	-5.6
COc1ccc(CCNC(=O)CSc2nc(-c3ccco3)cc(C(F)(F)F)n2)cc1OC	-18.7	10.2	-24.1	68.5*
O=C(NCCN1C(=O)S/C(=C\c2cccs2)C1=O)c1ccc(=O)[nH]c1	/	/	/	-54.8
CCOc1cc(/C=N\Nc2ccc([N+](=O)[O-])cc2)ccc1OCC(=O)Nc1ccc(C)c(C)c1	12.8	-3.9	-8.6	-4.7
C=CCNC(=O)c1c(Cl)cccc1Cl	/	-31.5	46.7*	-17.5
COc1cc(S(=O)(=O)N(Cc2ccccc2)Cc2ccccn2)ccc1-n1cnnn1	-3.4	-1.4	-5.5	20.1
O=C(CSc1ccc(Cl)cc1Cl)N1CCC(c2nc3ccccc3s2)CC1	-3.8	-11.1	-7.5	/
SMILES	TNFa cytotox	VCAM1 TNFa inh	cytoskel mod	E-sel TNF inh
Cc1ccc(C)c(N2CCN(C(=O)CNS(=O)(=O)c3cccs3)CC2)c1	4.3	-3.2	-10.2	-8.9
N#CCCNc1c(Cl)cc(Cl)cc1C(=O)O	/	/	/	0.5
O=C(c1cc(N2C(=O)C3C4CCC(C4)C3C2=O)ccc1Cl)N1CCN(c2ccccc2F)CC1 (configuration not stated)	/	/	/	-4.2
CCOC(=O)c1ccc(NC(=O)CN2C(=O)CCC2=O)cc1	3.1	17.5	10.5	24.9
Cc1ccsc1/C=N/n1c(-c2ccncc2)n[nH]c1=S	/	/	/	4.0
Oc1ccc(Nc2nc(-c3ccc4ccccc4c3)cs2)cc1	-7.8	74.8*	18.1	13.9
CCN(Cc1cc2cc(C)ccc2[nH]c1=O)C(=O)c1cccc(OC)c1	82.3*	90.4*	-65.1	/
COc1ccc(OC)c(NC(=O)Cc2nn(C)c(=O)c3ccccc23)c1	10.8	-11.9	-29.6	-6.0
CCOC(=O)N1CCC(N2CCN(S(=O)(=O)c3ccc(NC(C)=O)cc3)CC2)CC1	-9.8	15.3	-10.7	99.6*
CN(c1ccc(C(=O)NCC2CCCO2)cc1)S(C)(=O)=O (configuration not stated)	-13.3	12.3	13.2	64.6*
Cc1nnc2n(C3CCCCC3)c(=O)c3c4c(sc3n12)COC(C)(C)C4	93.8*	64.8	4.6	/
CC1(C)CC(=O)C(C=NCC2CCCO2)=C(O)C1 (configuration not stated)	3.3	-6.5	12.2	79.9*
Cc1c(C(=O)OCC(C)C)[nH]c2c1C(=O)CC(c1ccco1)C2 (configuration not stated)	64.3	67.3*	21.0	/
